# TLR9-MyD88 inh – TLR9-MyD88 interaction inhibition; AID 504734; CHO BLA complementation TLR9-MyD88, CCF4 FRET ratio; inhibition, % at 4.98 µM; 0.21% of 340,000 active;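 active = inhibition above the mean over all tested compounds plus 3 SD, cut at about 21% in these data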
# TLR4 MyD88 comp – TLR4-MyD88 interaction inhibition in cells. O00206+Q99836. HeLa CL3-4 TLR4/MyD88 BLA complementation, FRET ratio. inhibition, % at 8.4 µM. 0.18% of 200,000 active. AID 861; in the data active = inhibition above about 25%
# Mcl-1 Bim block – human Bim-Mcl-1 interaction inhibition; inhibition, % at 10 µM; Q07820; 0.1% of 190,000 active; Bead-based flow cytometry, Bim peptide-Mcl-1 binding; in the data active = inhibition above about 40%
# Target sequence (Q07820 whole entry, looked up): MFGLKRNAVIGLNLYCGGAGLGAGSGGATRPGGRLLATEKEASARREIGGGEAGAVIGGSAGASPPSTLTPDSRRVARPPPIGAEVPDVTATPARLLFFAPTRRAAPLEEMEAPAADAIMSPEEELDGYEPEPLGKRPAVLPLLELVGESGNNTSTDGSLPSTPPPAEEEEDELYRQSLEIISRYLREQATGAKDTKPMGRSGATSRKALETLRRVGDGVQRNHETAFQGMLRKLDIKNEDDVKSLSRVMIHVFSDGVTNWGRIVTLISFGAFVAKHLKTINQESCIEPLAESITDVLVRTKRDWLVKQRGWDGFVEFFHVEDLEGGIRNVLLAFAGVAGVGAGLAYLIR
# Mcl1 Noxa PPI – disrupts binding of human Mcl-1 to Noxa peptide. 1.5% of 220,000 active. Q07820. inhibition, % at 21.7 µM. TR-FRET Mcl-1/Noxa peptide binding, 2 h. AID 1022;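 active = compounds that cut the protein-peptide binding signal by more than 50% relative to plate controls in a single-dose test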;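 note: His-tagged Mcl-1 with rhodamine Noxa BH3 peptide and terbium anti-His antibody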
# NOD2 RIPK2 PPI – blocks binding of human NOD2 to RIPK2 | inhibition, % at 4.98 µM | AID 624267 | 0.38% of 360,000 active | O43353 | CHO BLA complementation NOD2-RIPK2, CCF4 ratio; in the data active = inhibition above about 21%
# Mcl1-Bid inh – Mcl-1/Bid interaction inhibition; 0.97% of 220,000 active; inhibition, % at 21.7 µM; Q07820; AID 1021; TR-FRET Mcl-1/Bid-Dy647 peptide binding, 1536-well;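 active = compounds that cut the binding signal by more than half at the single screening dose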;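 note: His-tagged Mcl-1 with europium anti-His antibody binding Bid BH3 peptide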
# A number is an active result; i = inactive; nt = no result shown. Most compounds without a hit are left out; they make up all but 1.8% or so of the library.
SMILES,TLR9-MyD88 inh,TLR4 MyD88 comp,Mcl-1 Bim block,Mcl1 Noxa PPI,NOD2 RIPK2 PPI,Mcl1-Bid inh
O=C(N/N=C/c1cc2cc3c(cc2nc1Cl)OCCO3)c1ccccc1O,i,i,i,71,i,60
O=C(COc1ccc(Cl)cc1Cl)NC(=O)c1ccccc1,i,nt,nt,nt,i,nt
COc1cc(OC)cc(C(=O)N[C@H](C(=O)NC2=NCCS2)C(C)C)c1,i,nt,nt,nt,i,nt
CCN(CC)c1ccc(NC(=O)c2ccccc2OCC(=O)OC)cc1,i,i,i,81,i,i
Cc1cc(/C=C2\SC(=S)NC2=O)c(C)n1-c1cccc(O)c1,i,nt,nt,53,i,i
CCS(=O)(=O)N1CCN(C(C)CCc2ccccc2)CC1 (stereo not drawn),i,i,i,91,i,77
CC(=O)c1cccc(NC(=O)C(C)OC(=O)CCc2nc3ccccc3c(=O)[nH]2)c1 (stereo not drawn),i,nt,nt,nt,i,nt
Cc1cc2c(SCC(=O)NC3CCCC3)ncnc2s1,i,nt,nt,nt,i,nt
O=C1C2C3C=CC(C2C(=O)N1c1cccc(O)c1)C1C2C(=O)N(c4cccc(O)c4)C(=O)C2C31 (stereo not drawn),i,i,i,94,i,i
Cc1cc(=O)oc2c(CN3CCN(C)CC3)c(O)c(Cl)cc12,i,i,i,i,i,i
CSc1ccc(CN2CCC(C(=O)NCc3ccc(C)cc3)CC2)cc1,i,i,i,i,i,50
CN(C)c1cc(NC(=O)CN2CCCC2)c2ccccc2n1,i,nt,nt,54,i,i
O=C1N/C(=N\N=C\c2ccc3ncccc3c2)SC1Cc1ccc(SC(F)F)cc1 (stereo not drawn),i,i,i,i,i,52
CCOc1cc(/C=C2\SC(=S)N(C(C(=O)O)c3ccccc3)C2=O)ccc1O (stereo not drawn),i,nt,nt,51,i,51
CCc1nnc(NC(=O)CCC(=O)NC2CCCc3ccccc32)s1 (stereo not drawn),i,i,i,i,i,i
CCc1cc(C(=O)N=Nc2c(O)[nH]c3ccc([N+](=O)[O-])cc23)c2ccccc2n1,i,i,i,92,i,i
CC(=O)c1ccc(NC(=O)Nc2ccncc2)cc1,i,i,i,i,i,i
CSc1nc(NCc2ccco2)c2c3c(sc2n1)CN(C)CC3,nt,i,i,57.3,nt,i
COc1cc(/C=C2\SC(=O)N(c3cccc(Cl)c3)C2=O)cc([N+](=O)[O-])c1O,i,i,i,66,i,73
COC(=O)C[C@@H]1CC[C@@H](NC(C)=O)[C@@H](CO)O1,nt,nt,nt,nt,i,nt
O=C1CSC(=S)N1/N=C/c1ccc(O)c(O)c1O,i,nt,nt,101,i,100
O=c1nc2s/c(=C\c3ccc(-c4ccccc4[N+](=O)[O-])o3)c(=O)n2nc1-c1ccccc1,i,i,i,96,i,i
Cn1c(SCCC#N)nnc1-c1ccc(F)cc1,i,i,i,i,i,i
CN(C)CCNC(=O)C1(O)c2cc(Br)ccc2NC(=O)N1c1ccc(Cl)cc1 (stereo not drawn),i,nt,nt,nt,i,nt
COc1ccccc1N1CCN(CC(=O)c2c(C)[nH]c3ccccc23)CC1,i,i,i,i,i,76
SMILES,TLR9-MyD88 inh,TLR4 MyD88 comp,Mcl-1 Bim block,Mcl1 Noxa PPI,NOD2 RIPK2 PPI,Mcl1-Bid inh
COc1ccc(C(=O)NC(CO)c2nnc(SCc3ccc(Cl)c(Cl)c3)n2C)cc1 (stereo not drawn),i,i,41,i,i,i
O=C(CN(C(=O)CNC(=O)c1ccco1)c1ccc2c(c1)OCO2)NC1CCCCC1,i,i,i,i,i,83
O=C(Nc1ccccc1)C1=C[C@@H](c2ccccc2)C[C@@H](OCc2ccc(CO)cc2)O1,i,i,i,i,i,i
Cc1nc(NCc2ccc3c(c2)OCO3)c2nnn(Cc3ccccc3)c2n1,i,i,i,i,i,i
CC(C)NC(=O)C1(C)CCN1C(=O)c1cccc(F)c1 (stereo not drawn),nt,nt,nt,nt,i,nt
CCOc1ccc(C(=O)Nc2ccc(N3CCCC3)cc2)cc1,i,i,i,63,i,i
CCOC(=O)C(Cc1ccccc1)C(=O)Nc1cccc(C)c1 (stereo not drawn),i,i,i,i,i,i
CCC(=O)Nc1nc(C)c(-c2csc(Nc3ccc(C(=O)O)cc3)n2)s1,i,nt,nt,nt,i,nt
CNc1ccc(Br)cc(C(=O)/C=C/c2cccc(OC)c2OC)c1=O,i,i,i,70,i,i
Cn1cccc1/C=C1\SC(=S)N(NC(=O)c2ccccc2O)C1=O,i,nt,nt,i,i,i
COc1ccc(/C=C2/N=C3CCCCCN3C2=O)cc1,i,i,i,i,i,i
COc1cc(/C=C2/NC(=O)N(c3cccc(Cl)c3)C2=O)ccc1O,i,i,i,59,i,i
CC(=O)c1cc(C#N)c(NCCCN(C)C)nc1C,i,i,i,i,i,56
CCn1cc(C(=O)Nc2cccc(C(=O)OC)c2)c(=O)c2ccc(C)nc21,i,nt,nt,nt,i,nt
NC(=O)c1c(/N=C/c2cccs2)sc2c1CCCC2,nt,nt,nt,i,i,i
CC(=O)Oc1ccc(NC(=O)CSc2ccccc2)cc1,i,i,i,75,i,i
CN1CCC(N(C)CC(=O)Nc2ccc3c(c2)OC(F)(F)O3)CC1,i,nt,nt,i,i,60
COc1ccc(Nc2cc(C(=O)NC3CCCC3)c3ccccc3n2)c(OC)c1,i,nt,nt,nt,i,nt
CN(Cc1c(O)ccc2c1oc(=O)c1ccccc12)C1CCCCC1,i,i,i,i,i,65
C[C@H]1CN(CCc2ccccc2)C(=O)[C@@H]1CC(=O)Nc1ccc(Br)cc1,i,nt,nt,nt,i,nt
O=c1cc(O)c2sc(Nc3ccc(F)c(Cl)c3)nc2[nH]1,nt,i,i,53,i,i
CC(=O)NC1C(=O)N=C(SCC(=O)NC(C)c2ccccc2)NC1=O (stereo not drawn),i,i,i,i,i,55.5
Cc1cccc(C(=O)N2CCC(c3nc(-c4ccc(S(=O)(=O)N5CCOCC5)cc4)no3)CC2)c1,i,i,47,nt,i,nt
O=C(CCS(=O)(=O)c1ccccc1)Nc1ccc(Cl)cn1,i,nt,nt,nt,i,nt
Cc1c(C(=O)OCC(C)C)[nH]c2c1C(=O)CC(c1ccco1)C2 (stereo not drawn),i,i,i,i,i,i
SMILES,TLR9-MyD88 inh,TLR4 MyD88 comp,Mcl-1 Bim block,Mcl1 Noxa PPI,NOD2 RIPK2 PPI,Mcl1-Bid inh
Cc1cc(C=C2C(=O)c3ccccc3C2=O)c(C)n1-c1ccccc1,i,i,i,i,i,i
CCN(CC)c1ccc(NC(=O)CSc2ccsc2[N+](=O)[O-])c(C)c1,i,i,i,66,i,i
COc1ccc(OC)c(C(=O)Nc2c(O)ccc3ccccc23)c1,i,nt,nt,nt,i,nt
COCCn1c(=NC(=O)c2cccs2)sc2cc(NC(C)=O)ccc21,i,i,i,i,i,i
O=C1c2cccnc2C(Nc2ccc(F)c(Cl)c2)N1Cc1cccs1 (stereo not drawn),i,i,i,i,i,52
CCOC(=O)c1c(C)oc2c1c(C=NCc1ccccn1)c(O)c1ccccc12,i,i,i,i,i,i
CC1OC(OC2C(Oc3c(-c4ccc(O)cc4)oc4cc(O)cc(O)c4c3=O)OC(COC3O[C@@H](C)[C@H](O)[C@@H](O)C3O)C(O)C2O)C(O)C(O)C1O (stereo partly drawn),i,nt,nt,nt,i,nt
COc1ccc(C(=O)NC(=S)Nc2ccc(Cc3ccncc3)cc2)cc1,i,i,i,i,i,i

# High-throughput results deposited in PubChem by several laboratories.
